Source: PMC5540273 (PLoS ONE, 2017)

Assays:
Settings in all cases: concentration: 1 μM, replicates: in singlicate; n = 1
[1] = tested on: RPS6KA5(Kin.Dom.2-C-terminal)
[2] = tested on: T1, RSK1(Kin.Dom.1-N-terminal)
T1 construct: gene RPS6KA1

[3] = tested on: T2, RSK1(Kin.Dom.2-C-terminal)
T2 construct: gene RPS6KA1

[4] = tested on: T3, RSK2(Kin.Dom.1-N-terminal)
T3 construct: gene RPS6KA3

[5] = tested on: T4, RSK2(Kin.Dom.2-C-terminal)
T4 construct: gene RPS6KA3

[6] = tested on: T5, RSK3(Kin.Dom.1-N-terminal)
T5 construct: gene RPS6KA2

[7] = tested on: T6, RSK3(Kin.Dom.2-C-terminal)
T6 construct: gene RPS6KA2

[8] = tested on: T7, RSK4(Kin.Dom.1-N-terminal)
T7 construct: gene RPS6KA6

[9] = tested on: T8, RSK4(Kin.Dom.2-C-terminal)
T8 construct: gene RPS6KA6

S6K1 = tested on: S6K1
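Note: KINOMEscan kinase panel screen.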

Row | SMILES | %Inh [1] [%] | %Inh [2] [%] | %Inh [3] [%] | %Inh [4] [%] | %Inh [5] [%] | %Inh [6] [%] | %Inh [7] [%] | %Inh [8] [%] | %Inh [9] [%] | %Inh (S6K1) [%]
1 | O=C(Nc1ccccc1)Nc1ccc(Oc2ccc3nccn3n2)cc1 | 19 | 5 | 0 | 0 | 0 | 6 | 0 | 0 | 0 | 0
2 | Nc1nc(-c2ccc3c(N)n[nH]c3c2)cc(N2CCCCC2)n1 [GSK2228768] | 0 | 0 | 0 | 0 | 0 | 15 | 0 | 0 | 0 | 0
3 | CN1c2ccc(-c3ccc(C(=O)NCCO)cc3)cc2-c2[nH]ncc2S1(=O)=O | 14 | 0 | 26 | 12 | 41 | 0 | 35 | 3 | 27 | 33
4 | COc1cc2ncnc(Nc3ccc(OCc4ccccc4Br)c(Cl)c3)c2cc1OC.Cl [GI261590] | 0 | 32 | 0 | 0 | 3 | 100 | 0 | 0 | 0 | 11
5 | Cl.Cl.c1ccc(-c2cc3ccncc3cc2OC2CCNCC2)cc1 [GSK1122999] | 8 | 22 | 21 | 9 | 55 | 0 | 6 | 0 | 30 | 7
6 | c1ccc(-c2ccc3c(-c4ccnc(Nc5ccc6c(c5)OCCO6)n4)cnn3n2)cc1 [GW818941] | 7 | 0 | 2 | 0 | 23 | 0 | 3 | 0 | 4 | 3
7 | Cc1ccc(NC(=O)c2cccc(C#N)c2)cc1-c1ccc(C(=O)Nc2ccncc2)cc1 [GSK1398463] | 1 | 24 | 0 | 0 | 6 | 9 | 0 | 0 | 1 | 11
8 | CNc1nccc(-c2c(-c3ccc(F)cc3)ncn2CCCN2CCOCC2)n1 [SB-222516] | 17 | 5 | 0 | 9 | 55 | 3 | 0 | 7 | 87 | 2
9 | Fc1cccc(COc2ccc(Nc3ncnc4cc[nH]c34)cc2Cl)c1 | 0 | 12 | 23 | 15 | 0 | 8 | 26 | 20 | 29 | 21
10 | Fc1cccc(COc2ccc(Nc3ncnc4sc(-c5ccc[nH]5)cc34)cc2Cl)c1 [GW707818] | 20 | 25 | 8 | 0 | 0 | 0 | 5 | 0 | 5 | 0
11 | COC(=O)c1c(-c2ccccc2)c2cc(Cl)ccc2c(=O)n1Cc1ccc(S(C)(=O)=O)cc1 | 0 | 5 | 11 | 5 | 15 | 9 | 6 | 0 | 8 | 0
12 | Nc1nc(-c2ccc3c(N)n[nH]c3c2)cc(N2CCC[C@@H](C(=O)Nc3ccccc3)C2)n1.O=C(O)C(F)(F)F.O=C(O)C(F)(F)F [GSK2288359] | 6 | 20 | 13 | 0 | 0 | 7 | 0 | 0 | 5 | 0
13 | CS(=O)(=O)CCNCc1ccc(-c2ccc3ncnc(Nc4ccc(OCc5ccccc5)c(Cl)c4)c3c2)o1.Cl [GW574783] | 0 | 0 | 0 | 4 | 29 | 17 | 6 | 6 | 8 | 0
14 | FC(F)(F)c1ccc(-c2cc(-c3c[nH]nc3-c3ccccn3)ccn2)cc1 [GW599550] | 15 | 20 | 7 | 0 | 2 | 12 | 5 | 0 | 42 | 2
15 | COc1ccc(-c2oc3ncnc(N)c3c2-c2ccc(OC)cc2)cc1 [SB-589132] | 0 | 29 | 30 | 9 | 30 | 5 | 0 | 0 | 69 | 16
16 | O=C(CCO)NCCn1ccc2ncnc(Nc3ccc(Oc4cccc(C(F)(F)F)c4)c(Cl)c3)c21 | 0 | 0 | 0 | 0 | 0 | 3 | 4 | 0 | 0 | 0
17 | Nc1n[nH]c2nnc(-c3ccccc3)cc12 [SB-517389] | 2 | 28 | 9 | 0 | 76 | 4 | 24 | 0 | 25 | 25

Row | SMILES | %Inh [1] [%] | %Inh [2] [%] | %Inh [3] [%] | %Inh [4] [%] | %Inh [5] [%] | %Inh [6] [%] | %Inh [7] [%] | %Inh [8] [%] | %Inh [9] [%] | %Inh (S6K1) [%]
18 | Cc1cc(N2CCC(NS(=O)(=O)c3ccc(F)cc3)CC2)nc(Nc2cccc(C#N)c2)n1.O=C(O)C(F)(F)F [GSK1653537] | 0 | 7 | 0 | 3 | 20 | 18 | 0 | 62 | 10 | 0
19 | Nc1nc(-c2cccnc2)c(-c2ccnc3ccccc23)s1 [GW684083] | 0 | 11 | 22 | 3 | 27 | 8 | 0 | 0 | 79 | 18
20 | CNc1nccc(-c2c(-c3ccc(F)cc3)ncn2C2CCN(C)CC2)n1 [SB-222903] | 12 | 0 | 32 | 5 | 0 | 0 | 0 | 0 | 73 | 0
21 | Clc1cccc(-c2nc(Nc3ccncc3)c3ccccc3n2)c1 [GW873004] | 16 | 0 | 10 | 49 | 40 | 0 | 2 | 0 | 24 | 0
22 | COc1ccc(NC(=O)c2ccc(-c3cc(-c4nnc(C)o4)ccc3C)cc2)cc1 [GW595885] | 0 | 17 | 0 | 0 | 0 | 0 | 0 | 0 | 5 | 4
23 | Cn1ccc2ncnc(Oc3ccc(NC(=O)Nc4cccnc4)c(Cl)c3)c21 | 13 | 0 | 41 | 1 | 0 | 0 | 17 | 0 | 3 | 0
24 | Clc1ccc(-c2cc(-c3c[nH]nc3-c3ccccn3)ccn2)cc1 [GW681251] | 0 | 6 | 13 | 0 | 21 | 0 | 0 | 0 | 44 | 0
25 | Nc1nccc2scc(-c3ccc4c(c3)CCN4C(=O)Cc3cc(F)ccc3F)c12 [GSK2587663] | 0 | 12 | 15 | 3 | 7 | 29 | 0 | 0 | 13 | 0
26 | CC(C)(C)c1ccc(-n2cnc3c(N)ncnc32)cc1 [SKF-97263] | 0 | 0 | 16 | 0 | 28 | 8 | 0 | 15 | 0 | 10
27 | Cl.Fc1ccccc1COc1ccc(Nc2ncnc3ccc(-c4nnc(C(F)(F)F)o4)cc23)cc1Cl [GW424170] | 0 | 1 | 1 | 0 | 0 | 0 | 0 | 0 | 2 | 0
28 | Cc1ccc(C)c(NC(=O)NCCNc2ccnc(Nc3ccc(F)cc3)n2)c1 [GSK1379878] | 5 | 0 | 0 | 0 | 0 | 0 | 0 | 0 | 0 | 0
29 | Cl.O=S(=O)(c1cccc(F)c1)c1ccc(Nc2ncnc3cc(Br)sc23)cc1Cl [GSK306886] | 4 | 17 | 17 | 0 | 0 | 0 | 31 | 0 | 14 | 0
30 | CCc1nc(-c2cccc(C)c2)c(-c2ccnc(NC(=O)c3ccccc3)c2)s1 | 1 | 0 | 53 | 0 | 39 | 0 | 5 | – | 46 | 0
31 | Clc1cc(Nc2ncnc3cc[nH]c23)ccc1OCc1ccccn1 | 1 | 0 | 28 | 10 | 0 | 26 | 20 | 2 | 28 | 29
32 | CC(C)N1CCC(n2cnc(-c3ccc(F)cc3)c2-c2ccnc(N)n2)CC1 [SB-223132] | 0 | 0 | 56 | 3 | 29 | 12 | 4 | 0 | 66 | 0
33 | CC(C)(C)OC(=O)NC1CCCN(c2cc(-c3ccc4c(N)n[nH]c4c3)nc(N)n2)C1 (stereo not drawn) [GSK2286096] | 0 | 26 | 0 | 27 | 100 | 0 | 0 | 36 | 23 | 2
34 | Fc1cccc(COc2ccc(Nc3ncnc4nn5ccccc5c34)cc2Cl)c1 [GW689066] | 0 | 4 | 0 | 0 | 0 | 0 | 0 | 0 | 0 | 0
